Experimental data from the supplement of paper PMC11732987, “Enantioselective OTUD7B fragment discovery through chemoproteomics screening and high-throughput optimisation” (Communications Chemistry, 2025).

How the values were obtained:
Assay in all cases: log2 ratio of Biotin-Ahx-Ub-VS probe labelling (fragment/DMSO); higher = less target engagement (more negative = stronger competition), active = hit call of the paper (q ≤ 0.05, log2 ratio ≤ -1)
Conditions in all cases: compound concentration: 200 uM; treatment time: 3 h
[1] = target: T1, USP19 (UniProt O94966)
T1 sequence (whole entry): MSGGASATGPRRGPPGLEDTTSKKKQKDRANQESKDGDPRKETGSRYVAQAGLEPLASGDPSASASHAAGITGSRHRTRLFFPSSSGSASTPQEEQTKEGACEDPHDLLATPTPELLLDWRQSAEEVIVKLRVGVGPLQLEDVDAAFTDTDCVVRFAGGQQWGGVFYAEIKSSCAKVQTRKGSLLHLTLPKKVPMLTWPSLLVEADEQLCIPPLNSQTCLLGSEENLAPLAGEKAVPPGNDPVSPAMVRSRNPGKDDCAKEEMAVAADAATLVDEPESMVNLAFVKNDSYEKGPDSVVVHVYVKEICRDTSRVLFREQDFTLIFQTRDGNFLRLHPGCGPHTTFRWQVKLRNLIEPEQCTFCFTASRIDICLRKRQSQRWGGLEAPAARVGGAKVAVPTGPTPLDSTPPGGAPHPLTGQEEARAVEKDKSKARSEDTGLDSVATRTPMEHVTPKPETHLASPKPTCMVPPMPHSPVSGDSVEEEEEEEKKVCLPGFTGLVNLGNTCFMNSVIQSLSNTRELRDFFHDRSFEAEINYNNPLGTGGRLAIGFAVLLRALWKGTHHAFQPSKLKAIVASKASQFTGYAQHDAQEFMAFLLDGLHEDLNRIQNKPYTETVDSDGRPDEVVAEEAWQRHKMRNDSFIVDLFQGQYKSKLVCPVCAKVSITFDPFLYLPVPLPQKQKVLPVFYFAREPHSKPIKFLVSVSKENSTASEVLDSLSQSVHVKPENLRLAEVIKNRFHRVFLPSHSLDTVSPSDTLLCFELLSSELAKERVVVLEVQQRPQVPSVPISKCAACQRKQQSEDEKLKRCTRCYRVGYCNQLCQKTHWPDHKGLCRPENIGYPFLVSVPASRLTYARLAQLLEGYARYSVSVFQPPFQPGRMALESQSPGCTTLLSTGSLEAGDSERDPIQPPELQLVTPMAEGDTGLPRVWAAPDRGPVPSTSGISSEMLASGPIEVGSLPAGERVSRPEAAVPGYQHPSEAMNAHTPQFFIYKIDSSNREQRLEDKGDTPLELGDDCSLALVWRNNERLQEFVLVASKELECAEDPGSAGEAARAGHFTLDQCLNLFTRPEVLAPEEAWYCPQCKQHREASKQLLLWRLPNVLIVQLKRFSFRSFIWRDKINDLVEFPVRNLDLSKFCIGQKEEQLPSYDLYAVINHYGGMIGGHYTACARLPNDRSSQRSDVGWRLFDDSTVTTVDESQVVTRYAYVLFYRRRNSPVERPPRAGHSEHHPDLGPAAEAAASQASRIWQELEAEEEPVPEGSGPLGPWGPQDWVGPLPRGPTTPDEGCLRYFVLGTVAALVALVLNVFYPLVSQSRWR
Method in brief: (§1)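 Labelled DUBs were enriched with NeutrAvidin, digested with LysC and trypsin, and run by diaPASEF LC-MS/MS. The labelling used Biotin-Ahx-Ub-VS at 0.5 µM final for 1 h on HEK293T lysate (495 µg per sample) previously treated in triplicate with fragment at 200 µM or vehicle for 3 h. Values are average log2 fragment/vehicle ratios by unpaired t-test on global-median-normalised Spectronaut quantities of proteins with ≥2 unique peptides.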

[2] = target: T2, USP22 (UniProt Q9UPT9)
T2 sequence (whole entry): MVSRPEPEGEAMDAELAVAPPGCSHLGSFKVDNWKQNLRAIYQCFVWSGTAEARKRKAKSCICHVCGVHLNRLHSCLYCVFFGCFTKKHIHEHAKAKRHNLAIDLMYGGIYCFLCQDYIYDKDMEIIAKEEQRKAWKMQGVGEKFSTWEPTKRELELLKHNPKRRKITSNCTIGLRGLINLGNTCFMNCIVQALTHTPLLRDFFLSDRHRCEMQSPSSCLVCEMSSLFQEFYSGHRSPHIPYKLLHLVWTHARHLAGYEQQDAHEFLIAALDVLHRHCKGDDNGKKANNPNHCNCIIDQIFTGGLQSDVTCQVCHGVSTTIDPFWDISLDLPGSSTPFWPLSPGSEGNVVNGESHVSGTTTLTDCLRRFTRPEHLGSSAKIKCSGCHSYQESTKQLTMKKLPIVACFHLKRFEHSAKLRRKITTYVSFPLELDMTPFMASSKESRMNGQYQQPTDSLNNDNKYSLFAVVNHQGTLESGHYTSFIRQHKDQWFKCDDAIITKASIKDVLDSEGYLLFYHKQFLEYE
Method in brief: as §1

[3] = target: USP24 (UniProt Q9UPU5)
Method in brief: as §1

[4] = target: T3, USP25 (UniProt Q9UHP3)
T3 sequence (whole entry): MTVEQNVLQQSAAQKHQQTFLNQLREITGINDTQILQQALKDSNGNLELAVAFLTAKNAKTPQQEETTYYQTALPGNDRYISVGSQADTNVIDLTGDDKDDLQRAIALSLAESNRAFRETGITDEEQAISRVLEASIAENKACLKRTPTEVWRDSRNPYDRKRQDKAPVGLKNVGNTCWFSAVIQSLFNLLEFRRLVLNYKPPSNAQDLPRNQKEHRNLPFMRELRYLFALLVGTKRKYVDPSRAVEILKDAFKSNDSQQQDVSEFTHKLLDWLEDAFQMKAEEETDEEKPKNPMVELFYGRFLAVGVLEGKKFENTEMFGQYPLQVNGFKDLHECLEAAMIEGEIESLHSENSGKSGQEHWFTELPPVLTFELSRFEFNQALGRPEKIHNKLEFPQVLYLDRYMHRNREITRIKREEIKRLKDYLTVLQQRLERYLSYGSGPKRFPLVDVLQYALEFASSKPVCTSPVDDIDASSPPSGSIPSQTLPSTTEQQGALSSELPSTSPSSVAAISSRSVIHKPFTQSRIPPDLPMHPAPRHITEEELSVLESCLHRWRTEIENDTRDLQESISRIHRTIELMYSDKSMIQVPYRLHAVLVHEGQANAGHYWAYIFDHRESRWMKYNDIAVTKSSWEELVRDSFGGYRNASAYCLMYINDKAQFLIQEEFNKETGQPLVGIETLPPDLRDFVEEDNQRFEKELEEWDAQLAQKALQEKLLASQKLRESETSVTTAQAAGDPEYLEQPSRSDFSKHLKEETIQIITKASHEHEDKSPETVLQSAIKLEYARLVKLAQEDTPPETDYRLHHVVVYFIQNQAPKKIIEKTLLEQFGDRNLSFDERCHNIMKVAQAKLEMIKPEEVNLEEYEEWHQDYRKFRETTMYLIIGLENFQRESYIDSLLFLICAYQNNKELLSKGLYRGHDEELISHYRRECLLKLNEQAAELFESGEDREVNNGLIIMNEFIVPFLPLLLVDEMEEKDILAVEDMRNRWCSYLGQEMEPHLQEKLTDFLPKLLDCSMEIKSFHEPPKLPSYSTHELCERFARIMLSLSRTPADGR
Method in brief: as §1

[5] = target: T4, USP28 (UniProt Q96RU2)
T4 sequence (whole entry): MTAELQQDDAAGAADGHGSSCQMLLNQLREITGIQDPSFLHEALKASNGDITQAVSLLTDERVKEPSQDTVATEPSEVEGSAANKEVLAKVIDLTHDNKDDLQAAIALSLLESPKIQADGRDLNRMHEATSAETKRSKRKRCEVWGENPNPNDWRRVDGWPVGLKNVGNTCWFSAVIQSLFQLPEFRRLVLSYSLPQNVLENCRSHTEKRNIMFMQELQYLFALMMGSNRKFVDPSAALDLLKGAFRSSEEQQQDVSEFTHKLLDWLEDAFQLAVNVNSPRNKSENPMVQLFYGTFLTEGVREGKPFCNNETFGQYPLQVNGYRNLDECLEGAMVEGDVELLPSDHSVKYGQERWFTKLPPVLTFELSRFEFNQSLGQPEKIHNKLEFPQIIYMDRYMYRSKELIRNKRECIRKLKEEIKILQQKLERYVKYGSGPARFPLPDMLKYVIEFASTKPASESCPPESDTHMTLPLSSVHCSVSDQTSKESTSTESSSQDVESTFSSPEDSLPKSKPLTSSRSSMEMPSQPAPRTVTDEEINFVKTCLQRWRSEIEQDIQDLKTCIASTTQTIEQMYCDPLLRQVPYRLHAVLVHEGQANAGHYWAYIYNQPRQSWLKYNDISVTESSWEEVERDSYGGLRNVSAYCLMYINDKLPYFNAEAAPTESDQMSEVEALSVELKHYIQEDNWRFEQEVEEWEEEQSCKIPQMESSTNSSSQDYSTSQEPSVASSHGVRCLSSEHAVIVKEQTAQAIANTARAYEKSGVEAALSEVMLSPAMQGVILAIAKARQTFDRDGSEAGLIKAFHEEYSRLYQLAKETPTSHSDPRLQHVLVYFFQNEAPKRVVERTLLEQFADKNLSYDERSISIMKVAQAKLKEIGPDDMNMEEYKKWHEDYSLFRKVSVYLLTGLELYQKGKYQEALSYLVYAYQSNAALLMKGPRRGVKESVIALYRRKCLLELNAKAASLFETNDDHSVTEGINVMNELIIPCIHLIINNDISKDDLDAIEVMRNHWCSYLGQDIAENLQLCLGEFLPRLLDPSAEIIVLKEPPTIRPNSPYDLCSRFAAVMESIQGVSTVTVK
Method in brief: as §1

Measured: log2 ratio of Biotin-Ahx-Ub-VS probe labelling

USP24, sequence (Q9UPU5 whole entry): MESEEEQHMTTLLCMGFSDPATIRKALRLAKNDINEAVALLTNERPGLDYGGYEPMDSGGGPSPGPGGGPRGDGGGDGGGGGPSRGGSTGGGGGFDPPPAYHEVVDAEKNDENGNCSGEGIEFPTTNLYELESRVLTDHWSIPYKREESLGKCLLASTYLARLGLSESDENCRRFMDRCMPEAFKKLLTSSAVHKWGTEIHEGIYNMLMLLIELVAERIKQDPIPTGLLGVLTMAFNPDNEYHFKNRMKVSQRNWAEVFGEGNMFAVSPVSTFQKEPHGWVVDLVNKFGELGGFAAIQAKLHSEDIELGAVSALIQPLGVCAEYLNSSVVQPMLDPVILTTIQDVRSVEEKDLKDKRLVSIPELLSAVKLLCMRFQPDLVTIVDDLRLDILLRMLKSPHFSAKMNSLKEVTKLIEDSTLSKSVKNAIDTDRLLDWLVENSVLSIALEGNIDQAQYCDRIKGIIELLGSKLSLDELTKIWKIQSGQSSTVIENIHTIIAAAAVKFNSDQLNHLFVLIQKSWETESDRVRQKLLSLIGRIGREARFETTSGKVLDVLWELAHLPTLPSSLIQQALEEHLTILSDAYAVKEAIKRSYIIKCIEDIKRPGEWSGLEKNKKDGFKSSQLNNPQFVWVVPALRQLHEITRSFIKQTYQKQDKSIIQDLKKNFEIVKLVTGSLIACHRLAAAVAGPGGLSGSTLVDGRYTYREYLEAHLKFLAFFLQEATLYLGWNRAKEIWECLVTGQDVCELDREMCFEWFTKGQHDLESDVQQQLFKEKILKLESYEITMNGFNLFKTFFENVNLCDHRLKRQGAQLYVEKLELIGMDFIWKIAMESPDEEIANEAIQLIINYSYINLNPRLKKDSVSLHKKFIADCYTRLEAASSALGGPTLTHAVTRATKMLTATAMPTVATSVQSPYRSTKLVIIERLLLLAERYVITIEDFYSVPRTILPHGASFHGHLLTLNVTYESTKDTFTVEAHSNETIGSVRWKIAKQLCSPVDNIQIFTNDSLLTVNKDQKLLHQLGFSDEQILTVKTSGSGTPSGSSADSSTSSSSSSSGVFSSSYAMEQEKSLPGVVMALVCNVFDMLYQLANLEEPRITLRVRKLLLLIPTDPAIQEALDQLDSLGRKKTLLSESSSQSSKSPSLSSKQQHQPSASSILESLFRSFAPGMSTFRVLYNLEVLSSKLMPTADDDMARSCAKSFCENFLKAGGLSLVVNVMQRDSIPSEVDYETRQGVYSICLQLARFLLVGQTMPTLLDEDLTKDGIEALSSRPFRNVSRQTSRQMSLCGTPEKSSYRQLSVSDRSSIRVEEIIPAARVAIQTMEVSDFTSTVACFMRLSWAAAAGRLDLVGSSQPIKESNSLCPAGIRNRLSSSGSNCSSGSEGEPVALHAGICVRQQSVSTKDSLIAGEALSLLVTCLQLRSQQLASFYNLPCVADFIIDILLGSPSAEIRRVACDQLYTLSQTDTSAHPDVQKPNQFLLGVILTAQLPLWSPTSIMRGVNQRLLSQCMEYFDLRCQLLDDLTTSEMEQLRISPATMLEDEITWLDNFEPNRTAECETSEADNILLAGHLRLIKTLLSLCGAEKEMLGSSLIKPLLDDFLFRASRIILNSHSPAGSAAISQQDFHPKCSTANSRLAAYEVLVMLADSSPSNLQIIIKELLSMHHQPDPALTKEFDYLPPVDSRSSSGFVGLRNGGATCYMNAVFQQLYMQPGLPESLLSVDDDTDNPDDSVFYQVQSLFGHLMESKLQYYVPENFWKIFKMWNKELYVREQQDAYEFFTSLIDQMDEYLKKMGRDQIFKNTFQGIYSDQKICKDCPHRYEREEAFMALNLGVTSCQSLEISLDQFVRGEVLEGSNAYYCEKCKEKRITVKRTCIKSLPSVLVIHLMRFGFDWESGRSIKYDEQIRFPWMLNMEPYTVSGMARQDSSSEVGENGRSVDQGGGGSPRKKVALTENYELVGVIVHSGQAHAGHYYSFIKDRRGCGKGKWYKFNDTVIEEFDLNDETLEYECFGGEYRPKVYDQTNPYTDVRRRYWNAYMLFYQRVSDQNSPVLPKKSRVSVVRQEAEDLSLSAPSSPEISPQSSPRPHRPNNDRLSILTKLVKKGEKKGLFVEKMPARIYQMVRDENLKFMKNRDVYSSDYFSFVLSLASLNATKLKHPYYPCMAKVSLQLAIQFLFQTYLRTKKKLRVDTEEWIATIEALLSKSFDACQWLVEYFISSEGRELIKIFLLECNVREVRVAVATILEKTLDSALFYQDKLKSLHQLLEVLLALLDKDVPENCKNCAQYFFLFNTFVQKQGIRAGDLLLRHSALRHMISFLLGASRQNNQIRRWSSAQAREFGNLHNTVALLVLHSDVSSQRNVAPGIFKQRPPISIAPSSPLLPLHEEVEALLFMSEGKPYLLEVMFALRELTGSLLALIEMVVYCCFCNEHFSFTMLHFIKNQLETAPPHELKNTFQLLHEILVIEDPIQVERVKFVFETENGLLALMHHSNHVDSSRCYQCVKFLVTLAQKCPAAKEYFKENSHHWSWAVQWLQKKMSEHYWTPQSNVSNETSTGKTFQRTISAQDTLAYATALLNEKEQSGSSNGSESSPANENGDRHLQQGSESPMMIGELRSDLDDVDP

O=C(CCl)N1CCOCCC1c1ccccc1 (stereo not given)
inactive: [1] -0.132 | [2] 0.147 | [3] -0.633 | [4] 0.0233 | [5] -0.12
